This assay has as its target PUM1 PUF domain R5-RRC (Homo sapiens, UniProt Q14671 828-1176, C1007R;Q1011C). As to the kind of experiment: yeast three-hybrid, YBZ-1, SC-Leu-His + 0.5 mM 3-AT, 4 days. Conditions: tags: N-Gal4 AD-HA kept; label: inside an RPR1-promoter hybrid RNA with tandem MS2 sites; ssRNA. The gist of the method:
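The interaction score is the log change in variant frequency from input to selection. Scores were computed in log2 with a pseudocount of 1 for absent variants, using Illumina sequencing of PCR-amplified repeat regions. The input came from four days on SC-Leu and the selection from four days on SC-Leu-His + 0.5 mM 3-AT. The cells were strain YBZ-1 (LexA–MS2 coat fusion, HIS3 reporter) co-expressing Pumilio-1 PUF domain libraries and matching RNA elements from a centromeric plasmid.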
“GGCUAGAACUAGUGGAUCCCCCGGCGCCCGGCGGCUCGAGCCCGGGUAAGUGUCAAUAGUCUGCAUGCCGCCGGGCGCCAUGCCUGCAGGUCGACUCUAGAAAACAUG”: the binding signal is 3.9 log2 enrichment (interaction score). The result for “GGCUAGAACUAGUGGAUCCCCCGGCGCCCGGCGGCUCGAGCCCGGGUAAGUGUAAAUAGUCUGCAUGCCGCCGGGCGCCAUGCCUGCAGGUCGACUCUAGAAAACAUG” reads 2.21 log2 enrichment (interaction score); that for “GGCUAGAACUAGUGGAUCCCCCGGCGCCCGGCGGCUCGAGCCCGGGUAAGUGUGAAUAGUCUGCAUGCCGCCGGGCGCCAUGCCUGCAGGUCGACUCUAGAAAACAUG”, 1.37 log2 enrichment (interaction score). The result for “GGCUAGAACUAGUGGAUCCCCCGGCGCCCGGCGGCUCGAGCCCGGGUAAGUGUUAAUAGUCUGCAUGCCGCCGGGCGCCAUGCCUGCAGGUCGACUCUAGAAAACAUG” reads 4.61 log2 enrichment (interaction score).

Values taken from paper PMC8384837, “Expanding the binding specificity for RNA recognition by a PUF domain”.
